Measured values as given in PubChem BioAssay AID2100 (National Center for Advancing Translational Sciences (NCATS), 2009).
Screen size: about 300,000 compounds; about 1,200 (0.4%) were called active. Roughly 3% stayed inconclusive and do not appear here. Calls come from the whole dose curve; as a rule, active = well fitted inhibition curve with a large enough effect; inconclusive = small, poorly fitted or top-dose-only effect, or another doubt; inactive = no such curve, though single readings can be large or run the other way. The list comes from a sample in which actives are over-represented; it also holds similar structures and randomly drawn compounds.

target: Lysosomal alpha-glucosidase (Homo sapiens) (UniProt P10253); assay: qHTS Assay for Inhibitors and Activators of Human alpha-Glucosidase Cleavage of Glycogen; conditions: recombinant GAA, glycogen substrate, Amplex Red glucose oxidase fluorescence; series mostly up to 76.3 µM; activity change, negative = inhibition: at the top concentration;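 note: the screen sought inhibitors and activators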;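 for activity change, negative = inhibition: 0% = full enzyme reaction and -100% = no-enzyme basal signal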
Text: NIH Chemical Genomics Center [NCGC] NIH Molecular Libraries Probe Production Centers Network [MLPCN] MLPCN Grant: R03 MH084841-01 Assay Submitter (PI): Wei Zheng NCGC Assay Overview: Alpha-glucosidase is responsible for the hydrolysis of terminal, non-reducing 1,4-linked alpha-D-glucose residues, which releases alpha-D-glucose. It is a lysosomal hydrolase that is required for the degradation of a small percentage (1-3%) of cellular glycogen in humans. Deficiency of this enzyme results in glycogen-storage disease type II (GSDII), also referred to as Pompe disease, an autosomal recessive disorder. Structurally normal glycogen is accumulated in the lysosomes and cytoplasm in affected patients, primarily in muscle tissues. Excessive glycogen storage within lysosomes may interrupt normal functioning of other organelles and leads to cellular injury. In turn, this leads to enlargement and dysfunction of the entire organ involved (eg: cardiomyopathy and muscle weakness). It has been reported that the improper folding and trafficking of alpha-glucosidase resulting from genetic mutations may account for a significant number of Pompe patients. […] We optimized this alpha-glucosidase assay in 1536-well plate format for identification of novel small molecule inhibitors or activators with structures other than the sugar analogs in order to develop new pharmacological chaperones. Previous assays of alpha-Glucosidase have utilized a non-natural fluorescent substrate to probe enzyme activity. The present assay measures enzyme activity on glycogen using a coupled-assay system to glucose oxidase.
NCGC Assay Protocol Summary: This is an enzyme assay using glycogen from bovine liver (Sigma catalog #: G0885) as the substrate and recombinant human alpha-glucosidase as the enzyme preparation. Upon hydrolysis of the substrate, the glucose product can be detected using the Amplex Red Glucose Oxidase Assay Kit (Invitrogen catalog #: A22189). The product of this reaction can be read with a fluorescence plate reader with an excitation at 573 nm and an emission at 610 nm. Data were normalized to the controls for basal activity (without enzyme) and 100% activity (with enzyme). The AC50 values were determined from concentration-response data modeled with the standard Hill equation. Assay buffer for enzyme reaction: 50 mM citric acid (titrated with potassium phosphate to pH 5.0), 0.01% Tween-20 (pH 5.0 is an optimal condition for this enzyme assay) Assay buffer for Amplex Red reaction: Tris-HCl, pH 7.5 1536-well assay protocol for the alpha-glucosidase assay: (1) Add 2 ul/well alpha-glucosidase enzyme solution (4 nM final) (2) Add 23 nL compounds in DMSO solution. The final titration was 0.7 nM to 77 uM. (3) Add 1 ul of glycogen substrate solution (30 ug) (4) Incubate at 37 C for 40 min (5) Add 2 ul tris-HCl buffer with Amplex Red reagents (6) Incubate 45 min at room temperature. (7) Detect the assay plate in a ViewLux plate reader (PerkinElmer) with Ex=573 nm and Em=610nm. Keywords: Alpha-glucosidase, Pompe Disease, pharmacological chaperone, chaperone therapy, high throughput screening, alpha-glucosidase inhibitor, MLSMR, MLSCN, NIH Roadmap, qHTS and NCGC
Potency is the fitted concentration of half-maximal effect.

Compound	activity change, negative = inhibition	Potency
Cc1ccc(Cn2c(CCCNC(=O)C3CCCCC3)nc3ccccc32)cc1	-13.5% (inactive)	–
O=C(N/N=C/c1ccc(O)c(O)c1)C1c2ccccc2Oc2ccccc21	–	14.1 µM (active)
COc1ccc(C(=O)NN(C)c2nc(-c3ccccc3)cc(C)c2S(C)(=O)=O)cc1	-3.35% [at 76.4 µM] (inactive)	–
Cc1cccc2nc(-c3ccc(Cl)s3)c(Nc3ccc4c(c3)OCCO4)n12	–	7.94 µM (active)
Cc1nc(NNC(=O)c2ccccc2)cc(-c2ccccc2)n1	–	22.4 µM (active)
COc1ccc(-c2csc(Nc3ccc(O)cc3)n2)cc1	–	11.2 µM (active)
COc1ccc(NC(=O)CSc2nc3ncccc3[nH]2)c(OC)c1	-12.5% (inactive)	–
COc1ccc2c(c1)C(C)=CC(C)(C)N2C(=O)Nc1ccccc1	–	35.5 µM (active)
CSc1nc(Nc2ccc(F)cc2)cc(-c2ccccc2)n1	-15% (inactive)	–
Cn1cnc([N+](=O)[O-])c1Nc1ccccc1O	–	7.88 µM (active)
C/C(=N\Nc1nc(Nc2ccccc2)nc(N2CCOCC2)n1)c1cccs1	-18.1% [at 76.4 µM] (inactive)	–
COC(=O)c1cc2occc2n1Cc1nc(-c2ccc(C)cc2)oc1C	-11.8% (inactive)	–
CCOc1ccc(CNC(=O)C2CCN(c3nnc(-n4cccc4CNc4ccc(C)cc4)s3)CC2)cc1OC	–	31.6 µM (active)
Cc1cccc(NC(=O)c2cc3c(C)nn(-c4ccccc4)c3s2)c1	-2.14% (inactive)	–
O=C(CS(=O)(=O)c1ccc(C(F)(F)F)cn1)NNC(=O)c1ccccc1	-2.4% [at 76.4 µM] (inactive)	–
COc1ccc2[nH]c3c(c2c1)CCN(C(=O)CCC1CCCC1)C3c1ccc(F)cc1 (stereo not drawn)	-9.42% (inactive)	–
O=C(NNC(=O)c1ccc(Cl)cc1Cl)c1cccs1	-13.2% [at 76.4 µM] (inactive)	–
CCOC(=O)c1c(C)oc2ccc(N(C(=O)c3ccncc3)S(=O)(=O)c3ccc(CC)cc3)cc12	-5.49% (inactive)	–
O=C(Nc1ccc2nc(SCCOc3ccccc3Cl)sc2c1)c1ccco1	4.09% (inactive)	–
COc1cc(SC)ccc1C(=O)Nc1nc(C)cs1	5.05% [at 76.4 µM] (inactive)	–
CN1C(=O)c2cccc3c(N)ccc(c23)C1=O	5.15% [at 76.4 µM] (inactive)	–
CCOc1ccc(N(CC)C(=O)c2noc3c2COc2ccc(C)cc2-3)cc1	-9.78% (inactive)	–
CCOc1ccccc1C(=O)NC1(C(F)(F)F)NC(=O)N(CCc2ccc(OC)c(OC)c2)C1=O (stereo not drawn)	-2.56% (inactive)	–
COc1ccc(CNC(=O)c2cc3c(-c4ccccc4F)nn(C)c3s2)c(OC)c1	-14.3% (inactive)	–
CC(=O)c1ccc(NC(=O)c2nc(-c3ccc(C)cc3)n3c2CCCCC3)cc1	-23.7% (inactive)	–
O=C(Cn1nc(C(F)(F)F)c2c1CCCC2)Nc1ccc(Cl)cc1	9.38% (inactive)	–
Cn1cnc([N+](=O)[O-])c1Sc1ccccc1	1.08% [at 76.4 µM] (inactive)	–

Compound	activity change, negative = inhibition	Potency
CCN(CC)S(=O)(=O)c1nnc(NC(=O)COc2ccccc2Cl)s1	-4.77% (inactive)	–
Cn1c(SCC(=O)N/N=C/c2ccc(O)c(O)c2)nc2ccccc21	–	8.91 µM (active)
O=[N+]([O-])c1ccccc1Nc1ccc(O)cc1	–	10 µM (active)
COC(=O)Nc1sc2nc(C)cc(C)c2c1-n1cccc1	0.68% [at 76.4 µM] (inactive)	–
COc1ccc(NC(=O)NC(C)c2c(-n3cccc3)sc(C)c2C)cc1OC (stereo not drawn)	8.49% (inactive)	–
CCC1CCCCN1S(=O)(=O)c1ccc(NC(=O)c2cc(=O)c3ccccc3o2)cc1 (stereo not drawn)	-6.07% (inactive)	–
Cc1[nH]n(-c2cccc(Cl)c2)c(=O)c1/C=N/n1c(C)nc2ccccc2c1=O	-5.44% [at 76.4 µM] (inactive)	–
CC/C(C)=N/Nc1nc2sc3c(c2c(=O)[nH]1)CC(C)(C)OC3	1.15% [at 76.4 µM] (inactive)	–
Cc1cc(C)n2nc(C(=O)NC(C)(C)C)nc2n1	6.76% [at 76.4 µM] (inactive)	–
Cc1ccc(C)n1-c1nnc(N2CCC(C(=O)NCc3ccc(F)cc3)CC2)s1	5.06% (inactive)	–
Oc1ccc(/C=N/Nc2ccc(C(F)(F)F)cn2)cc1O	–	3.52 µM (active)
Cc1cccc(OCC(=O)N(Cc2ccc(C(C)C)cc2)Cc2ccco2)c1C	9.65% (inactive)	–
COc1ccc(-c2cn3nc(N4CCCC(C(=O)NCCCOC(C)C)C4)sc3n2)cc1 (stereo not drawn)	4.17% (inactive)	–
Cc1ccc(C(=O)NNC(=O)c2cccs2)cc1	3.51% [at 76.4 µM] (inactive)	–
CCN1C(=O)c2cccc3c(S(=O)(=O)Nc4ccccc4O)ccc1c23	-4.12% [at 76.4 µM] (inactive)	–
COc1cccc(-c2nc(CS(=O)(=O)CC(=O)N3CCN(c4cc(C)ccc4C)CC3)c(C)o2)c1	-17% (inactive)	–
Cc1ccc(NC(=O)Nc2ccccc2)c(Br)c1	11.9% [at 76.4 µM] (inactive)	–
CSc1nc(-c2ccccc2Cl)nc2c1Cc1c(CO)cnc(C)c1O2	11.9% (inactive)	–
CCOc1ccc(N/C=C/C(=O)c2ccccc2)cc1	-14.9% (inactive)	–
COc1ccc(Cl)cc1NC(=O)CSc1nc(-c2cccs2)cc(C(F)(F)F)n1	12.5% (inactive)	–
Cc1ccc2nc(C)cc(N/N=C/c3ccc(F)cc3)c2c1	-2.53% [at 76.4 µM] (inactive)	–
O=C(Nc1ccccc1-c1nc2ccccc2[nH]c1=O)c1cccs1	-0.0999% (inactive)	–
CCN1C(=O)c2cccc3c(N)ccc1c23	–	28.2 µM (active)
O=C(Nc1ccc2nc(SCC(=O)N3CCCc4ccccc43)sc2c1)c1ccc(Cl)cc1	-2.34% (inactive)	–
COc1cccc(C(=O)NC(=O)Nc2ccc(-c3cc(C(F)(F)F)nn3-c3ccccc3)cc2)c1	10.7% (inactive)	–
O=c1c2cccnc2n(Cc2cccc(F)c2)c(=O)n1Cc1ccccc1Cl	-5.47% (inactive)	–
